# PubChem BioAssay (NCATS)
# Results filed as inconclusive are left out. Entries that show only a call come without a potency. The source made the active and inactive calls. Calls come from the whole dose curve.
# Assay: Confirmatory qHTS to identify inhibitors of SARS-CoV-2 cell entry (AID 1645844); note: nearly all actives have a fitted effect of over 45% in size
# Conditions: SARS-CoV-2 pseudotyped particle cell entry, luciferase; series mostly up to 57.2 µM
# How it was run: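 HEK293-ACE2 cells (Expi293F stably expressing human ACE2) were pretreated with compounds for 1 hr at 37C, then infected with MLV-based particles carrying Wuhan-Hu-1 spike (C-terminal 19-aa truncation). Luciferase luminescence read after 48 hr; normalized to spike PP (100%) and bald PP (0%).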
# Potency is the fitted concentration of half-maximal effect.
row,SMILES,Potency
1,O[C@@H](COc1cccc2ncccc12)CN1CCN(C2c3ccccc3[C@@H]3[C@H](c4ccccc42)C3(F)F)CC1 (some centres not stated),19.2 µM (active)
2,CCCCCC(=O)O[C@]1(C(C)=O)CC[C@H]2[C@@H]3CCC4=CC(=O)CC[C@]4(C)[C@H]3CC[C@@]21C,24.1 µM (active)
3,O=C1NC2CCCCN2C12CCN(CCCN1c3ccccc3CCc3ccc(Cl)cc31)CC2 (configuration not stated),15.2 µM (active)
4,CCCCCCOC(=O)NC(=N)c1ccc(NCc2nc3cc(C(=O)N(CCC(=O)OCC)c4ccccn4)ccc3n2C)cc1,10.8 µM (active)
5,CCCOc1ccc2nc(NC(=O)OC)[nH]c2c1,0.764 µM (active)
6,CCCCC(CC)COC(=O)C(C#N)=C(c1ccccc1)c1ccccc1 (configuration not stated),27.1 µM (active)
7,CN(C(=O)c1c(O)c2ccccc2n(C)c1=O)c1ccccc1,inactive
8,O=C(Nc1ccccc1)OCC(CN1CCCCC1)OC(=O)Nc1ccccc1 (configuration not stated),inactive
9,O=c1[nH]c(=O)n([C@H]2C[C@H](O)[C@@H](CO)O2)cc1C(F)(F)F,0.0857 µM (active)
10,CC1=CC(=O)c2ccccc2C1=O,19.2 µM (active)
11,COC(=O)C1=C(C)NC(C)=C(C(=O)OC(C)(C)CN(C)CCC(c2ccccc2)c2ccccc2)C1c1cccc([N+](=O)[O-])c1 (configuration not stated),6.07 µM (active)
12,CCOC(=O)C1=C(C)NC(C)=C(C(=O)OCC)C1c1ccccc1/C=C/C(=O)OC(C)(C)C,0.961 µM (active)
13,CCN(CC)CCOc1ccc(/C(=C(\Cl)c2ccccc2)c2ccccc2)cc1,21.5 µM (active)
14,Oc1c(Cl)cc(Cl)cc1Sc1cc(Cl)cc(Cl)c1O,2.71 µM (active)
15,CCCCCOc1ccccc1/C(=C\SC)n1ccnc1,24.1 µM (active)
16,CCCSS/C(CCO)=C(\C)N(C=O)Cc1cnc(C)nc1N,inactive
17,COCCOC(=O)C1=C(C)NC(C)=C(C(=O)OC/C=C/c2ccccc2)C1c1cccc([N+](=O)[O-])c1 (configuration not stated),24.1 µM (active)

# Assay: Cytotoxicity counterscreen for inhibitors of SARS-CoV-2 cell entry (AID 1645845); note: nearly all actives have a fitted effect of over 50% in size
# Conditions: cell viability (SARS-CoV-2 entry assay cells); series mostly up to 57.1 µM
# How it was run: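 Expi293F/hACE2 cells seeded overnight; cpd pin-transferred in DMSO, 1 h preincubation, + media, 48 h 37 C 5% CO2; ATPLite 1step luminescence; normalized to cells and no cells.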
row,SMILES,Potency
1,CCCS(=O)c1ccc2nc(NC(=O)OC)[nH]c2c1 (configuration not stated),inactive
2,CC(C)(C)c1ccc(C(O)CCCN2CCC(C(O)(c3ccccc3)c3ccccc3)CC2)cc1 (configuration not stated),inactive
3,O=C1NC2CCCCN2C12CCN(CCCN1c3ccccc3CCc3ccc(Cl)cc31)CC2 (configuration not stated),inactive
4,CCCCCCOC(=O)NC(=N)c1ccc(NCc2nc3cc(C(=O)N(CCC(=O)OCC)c4ccccn4)ccc3n2C)cc1,inactive
5,Cc1ccc2nc(N)[nH]c(=O)c2c1Sc1ccncc1,inactive
6,COC(=O)Nc1nc2ccc(S(=O)c3ccccc3)cc2[nH]1 (configuration not stated),inactive
7,CN(C)CCOC1=Cc2ccccc2Sc2ccc(Cl)cc21,inactive
8,CCCOc1ccc2nc(NC(=O)OC)[nH]c2c1,inactive
9,O=C(CCCN1CCN(c2ccccn2)CC1)c1ccc(F)cc1,inactive
10,c1ccc([C@H]2CN3CCSC3=N2)cc1,inactive
11,CCCCC(CC)COC(=O)C(C#N)=C(c1ccccc1)c1ccccc1 (configuration not stated),inactive
12,CN(C(=O)c1c(O)c2ccccc2n(C)c1=O)c1ccccc1,inactive
13,O=C(Nc1ccccc1)OCC(CN1CCCCC1)OC(=O)Nc1ccccc1 (configuration not stated),inactive
14,N[C@H](C(=O)O)[C@@H](O)c1ccc(O)c(O)c1,inactive
15,O=c1[nH]c(=O)n([C@H]2C[C@H](O)[C@@H](CO)O2)cc1C(F)(F)F,inactive
16,O=C(O)c1cccc(-c2noc(-c3ccccc3F)n2)c1,6.31 µM (active)
17,CC1=CC(=O)c2ccccc2C1=O,inactive
18,CCN(CC)CC(=O)Nc1c(C)cccc1C(=O)OC,inactive

row,SMILES,Potency
1,CCc1ccc(C(=O)C(C)CN2CCCCC2)cc1 (configuration not stated),inactive
2,CC(=O)c1ccc2c(c1)N(CCCN(C)C)c1ccccc1S2,inactive
3,CCCCC/C=C\C/C=C\CCCCCCCC(=O)NC(C)c1ccccc1 (configuration not stated),inactive
4,CCOC(=O)C1=C(C)NC(C)=C(C(=O)OCC)C1c1ccccc1/C=C/C(=O)OC(C)(C)C,inactive
5,CCN(CC)CCOc1ccc(/C(=C(\Cl)c2ccccc2)c2ccccc2)cc1,inactive
6,CC(C)c1cc2c(cc1S(=O)(=O)O)[C@@]1(C)CCC[C@@](C)(C(=O)O)[C@@H]1CC2,inactive
7,CCOC(=O)[C@H](CCc1ccccc1)N[C@@H](C)C(=O)N(CC(=O)O)C1Cc2ccccc2C1,inactive
8,C#C[C@]1(O)CC[C@H]2[C@@H]3CCc4cc(O)ccc4[C@H]3CC[C@@]21C,inactive
9,CC(Oc1c(Cl)cccc1Cl)C1=NCCN1 (configuration not stated),inactive
10,CC1(C)CCC(C)(C)c2cc(NC(=O)c3ccc(C(=O)O)cc3)ccc21,inactive
11,CCC(=O)c1ccc(O)cc1,inactive
12,CNC1CCCN(c2c(F)cc3c(=O)c(C(=O)O)cn(C4CC4)c3c2OC)C1 (configuration not stated),inactive
13,CN(C)CCN(Cc1ccccc1)c1ccccn1,inactive
14,CCCSS/C(CCO)=C(\C)N(C=O)Cc1cnc(C)nc1N,inactive
15,O=C(O)[C@H](O)[C@@H](O)[C@H](O[C@@H]1O[C@H](CO)[C@H](O)[C@H](O)[C@H]1O)[C@H](O)CO,inactive
16,C=C1C(=C/C=C2\CCC[C@]3(C)[C@@H]([C@H](C)/C=C/[C@@H](O)C4CC4)CC[C@@H]23)C[C@@H](O)C[C@@H]1O,inactive
17,COCCOC(=O)C1=C(C)NC(C)=C(C(=O)OC/C=C/c2ccccc2)C1c1cccc([N+](=O)[O-])c1 (configuration not stated),inactive
